PubChem BioAssay (NCI)
The panel holds about 83,000 compounds, 20% with a hit somewhere; the sample as a whole holds those more often.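 Each cell line was grown in a 96-well plate and treated with one concentration of compound for 48 hours. Values below 10 were considered active.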 Values without a mark were called inactive. Calls of active or inactive are those of the source.

System: HL-60(TB) leukemia
Assay: NCI-60 one-dose screen, 48 h (100 = growth as untreated, 0 = no growth, -100 = all killed)
Conditions: 10 µM unless noted

SMILES | growth
Nc1ccc(N)c([N+](=O)[O-])c1 | 110%
CCOc1cc(F)c([N+](=O)[O-])cc1[N+](=O)[O-] | -12.6% (active)
COc1ccc(C2=NN(/C=C3\SC(=O)NC3=Nc3ccc(F)cc3)C(c3ccc(F)cc3)C2)cc1 (stereo unspecified) | 98.1%
COC(CCCl)c1ccc(Cl)cc1 (stereo unspecified) | 94.2%
COc1cc2c3c(n(C)c(=O)c2cc1OC)-c1cc2c(cc1C3=O)OCO2 | 73.6%
Nc1ccc(C(OC(=O)c2cc3ccccc3c(Cc3c(O)c(C(=O)OC(c4ccc(N)cc4)(c4ccc(N)cc4)c4ccc(N)cc4)cc4ccccc34)c2O)(c2ccc(N)cc2)c2ccc(N)cc2)cc1 | 4.23% (active)
CC(CCCC(=O)O)c1ccoc1 (stereo unspecified) | 97.6%
c1ccc(Sc2ncnc3ccccc23)cc1 | 74.1%
COc1cc(OC)c(/C=C/C(=O)c2ccc(Nc3ncnc4ccccc34)cc2)c(OC)c1 | 2.85% (active)
C/C(=N\Nc1ccccc1)c1ccc(NC2=CC(=O)c3ccccc3C2=O)cc1 | 80.6%
CCCCCCCCCCCCCCCCCC1=NC(C)(C)CN1CCO | -62.2% (active)
C=C1CC2(OC1=O)C(=O)Nc1ccccc12 (stereo unspecified) | 31.6%
OCCN(CCO)C(=S)S | 104%
CCCCNCC(O)c1cc2c(Cl)cc(Cl)cc2c2cc(C(F)(F)F)ccc12 (stereo unspecified) | -59.2% (active)
CCCc1cc2c(=O)c(C(=O)OC)c[nH]c2cc1N(CC)CC | 91.6%
CCCCN(CC)CCCCCCCCCCN1CCCc2cc(OC)ccc21 | -54% (active)
CCC(C)Nc1ccc(NC(C)CC)cc1 (stereo unspecified) | 57.5%
c1ccc2c(c1)nc(-n1ccnc1)c1nc3ccccc3n12 | 101%
O=C(CN1C=NC2C(N3CCOCC3)=NC=NC21)c1ccc(Br)cc1 (stereo unspecified) | 102%
COc1cc2c(O)n(CCCN3CCOCC3)c3c4cnc5cccc(c(=O)c3c2cc1OC)c54 | 42.8%
COc1ccc2c(c1)c(-c1nc(-c3c[nH]c4ncccc34)cs1)cn2CCN | 41.2%

SMILES | growth
Nc1c(Cl)cc(N=Nc2ccccc2)cc1Cl | 97.4%
c1ccc([I+]c2ccccc2)cc1 | 52%
Cc1ccccc1-n1nnc(C(=O)Nc2nc(-c3ccccc3)c(-c3ccccc3)s2)c1C | 89.1% [50 µM]
C=CC(CC(c1ccccc1)(c1ccccc1)c1ccccc1)N(CC)CC (stereo unspecified) | 71.5%
COc1cc(C2C=C(c3ccc(Cl)c(Cl)c3)N=C3SC(C)=CN32)cc(OC)c1OC (stereo unspecified) | 61.6%
C[C@H]1c2ccccc2CN1CCCOc1cc2c(cc1OCC1CC1)C1(CCCC1)C(N)=N2 | 31%
COc1cc(-c2nc3c(c(C)nc4c3nnn4-c3ccccc3)c(=O)o2)cc(OC)c1OC | 105%
Cc1cc(I)nc2ccccc12 | 88.8%
O=c1c2cc(F)ccc2sc2c(NCCCNCCO)nc3ccccc3c12 | 6.49% (active)
N#Cc1c(-c2ccccc2)cc(-c2ccc(Nc3nc(Nc4ccc(Cl)cc4)nc(Nc4ccc(Cl)cc4)n3)cc2)nc1N | 15.6%
COc1ccc(CC(=O)c2ccc(O)cc2O)cc1 | 106%
C=C1C(=O)O[C@H]2[C@H]1CC/C(COC(=O)NCc1ccc(Cn3c(=O)sn(CCCI)c3=O)cc1)=C\CC[C@@]1(C)O[C@@H]21 | -9.41% (active)
C#Cc1cccc(Nc2ncnc3cc(OCCOC)c(OCCOC)cc23)c1 | 49.2%
COc1cc(-c2nn(-c3cccc(NC(=O)Nc4cccc(C(F)(F)F)c4)c3)cc2-c2ccncc2)ccc1Cl | -18.7% (active)
CN1CCN(c2nc(NCCCNc3ccnc4cc(Cl)ccc34)c3ccccc3n2)CC1 | 15%
CC(C)(C)c1cc(C(=O)Nc2cc3ccccc3cc2C(=O)NCCN)cc(C(C)(C)C)c1 | -68.9% (active)
O=C(NNC(=S)Nc1ccccc1)c1ccc(Nc2ncnc3c2cnn3-c2cccc(Br)c2)cc1 | 111%
CCCCCCCCCCCCCCCCCC1=NCCN1C(=O)OCCO | 35.5%
Cc1nc2sc(C(=O)Nc3ccc(Cl)cc3)c(N)c2cc1C(O)c1ccccc1 (stereo unspecified) | 2.56% (active)
Cc1ccc(S(=O)(=O)N2CCCN(c3nc(-c4ccccc4)nc4nc(-c5ccccc5)oc34)CC2)cc1 | 110%
Cc1c(CC(=O)Nc2ccccc2)nnn1-c1ccccc1 | 99.3%

SMILES | growth
CCCCC[C@H]1C/C=C2/C(=O)C=C[C@@H]2C/C=C\CCCC(=O)O1 | 4.48% (active)
COc1cc(C2C=C(c3cccc(NC(C)=O)c3)Nc3ncnn32)cc(OC)c1OC (stereo unspecified) | -35.2% (active)
COc1ccccc1/C=C/C(=O)CCC(=O)O | 88.3%
C=CC(=O)Nc1cc2c(Nc3ccc(F)c(Cl)c3)ncnc2cc1OCCCN1CCOCC1 | -26.7% (active)
c1ccc(CSc2ncnc3nc[nH]c23)nc1 | 96.4%
c1ccc2[nH]c(Cc3nc4ccccc4[nH]3)nc2c1 | 75.6%
CCCCCCCC/C=C\CCCCCCCCOc1cccc(CC(=O)NCC[N+]2(C)CCOCC2)c1 | 67.6%
COc1ccc(C(OCC2OC(n3ccc(NC(=O)c4ccccc4)nc3=O)C(O)C2O)(c2ccccc2)c2ccccc2)cc1 (stereo unspecified) | 22.9%
C[C@@H]1CN(Cc2ccc(/C=C/c3n[nH]c4ccc5nc(-c6cn[nH]c6C(F)(F)F)c6c(c5c34)CCCC6)cc2)C[C@H](C)O1 | 46.7%
COc1cc(NC(C)CCCNC(=O)CCC(=O)NCCCNCCCCCCCCNCCCNC(=O)CCC(=O)NCCCC(C)Nc2cc(OC)cc3cccnc23)c2ncccc2c1 (stereo unspecified) | 56.5%
COc1ccc(-c2n/c(=C\c3c(O)[nH]c4ccc(OC)cc34)cc3c2=Nc2ccccc2-3)cc1 | 81%
O=C(O)/C=C/C(=O)NCc1ccccc1 | 105%
CCOc1cc(C(C)(C)C)ccc1C1=N[C@H](c2ccc(Cl)cc2)[C@H](c2ccc(Cl)cc2)N1C(=O)N1CCN(CC#Cc2cccc3c2CN([C@@H]2CCC(=O)NC2=O)C3=O)CC1 | -20.9% (active)
CC(/C=C1\SC(=S)N(CC(=O)NC(Cc2c[nH]c3ccccc23)C(=O)O)C1=O)=C\c1ccccc1 (stereo unspecified) | 100%
c1ccc(-c2cc3cc4ccccc4cn3c2)cc1 | 94.6%
CCCCCCNC(=O)Oc1ccc(/C(=C(\C)c2ccccc2)c2ccc(OCCN3CCCCC3)cc2)cc1 | 31.1%
COC(=O)c1cc2oc(/C=N/NC(=O)c3cc4oc(-c5cccc(C(F)(F)F)c5)cc4[nH]3)cc2n1Cc1ccccc1 | 69.9%
c1ccc(Nc2cc(-c3cccnc3)[nH]n2)cc1 | 89.3%
Cc1nc2sc(C(=O)Nc3cccc(Br)c3)c(N)c2cc1C(O)c1ccccc1 (stereo unspecified) | -27.4% (active)
COc1ccc(/C=N\Nc2nc(SCC(C)C)nc(-c3ccc(OC)cc3)c2C#N)cc1 | 35.8%
CCOc1ccccc1C(=O)OCC(=O)Nc1cccc(S(=O)(=O)N(C)C)c1 | 86.2%

SMILES | growth
COc1ccc(C(=O)N2c3ccccc3Sc3ccccc32)c(F)c1 | 15.4%
Cc1nc2ccccc2c(/C=C/c2ccc(Cl)cc2)c1C(=O)/C=C/c1ccccc1 | 5.7% (active)
COc1cccc(-c2nc(-c3ccc(NC(=O)C(C)C)cc3)[nH]c2-c2ccnc(Br)c2)c1 | -23.4% (active)
O=S(=O)(NCCNc1nccc(-c2c(-c3ccc(F)c(O)c3)nc3sccn23)n1)c1ccc(F)cc1 | 12.7%
N=C(N)c1ccc(-c2ccc(-c3ccccc3)o2)cc1 | -62% (active)
CCCCCCNC(=O)Oc1ccc(/C(=C(/CC)Cc2ccccc2)c2ccc(OCCN3CCCCC3)cc2)cc1 | 75.1%
CCCCCCCC1(C)NC(=O)NC1=O (stereo unspecified) | 100%
O=C1Nc2ccccc2/C1=N/N=C/c1c[nH]c2ccccc12 | 86.2%
COc1cccc(/C=C/C(=O)Nc2cc(OC)c3c(c2)OCO3)c1 | 78%
CC(=O)O.CN1[CH-]N(Cc2ccc(C#N)cc2)c2ccccc21.[Ag+] | 102%
CC(C)(C)n1cc(-c2ccnc(NCCNS(=O)(=O)c3ccc(Cl)cc3)c2)c(-c2cccc(O)c2)n1 | 39.4%
CCN1C(=O)N(CC)C2Nn3c(s/c(=C4\C(=O)N(C5CCCC5)c5ccccc54)c3=O)=NC21 (stereo unspecified) | 29.8%
O=S(=O)(NCCCNc1nccc(-c2c(-c3ccccc3)nc3occn23)n1)c1ccc(Cl)cc1 | 101%
O=C(NCc1ccc(Cn2c(=O)sn(-c3ccc(Cl)cc3)c2=O)cc1)OCc1ccc2c(Cl)cc(Cl)c(O)c2n1 | 56.3%
CC(=O)[C@H]1CC[C@H]2[C@@H]3CCC4=CC(=O)C=C[C@]4(C)[C@H]3CC[C@]12C | 90.9%
CCOC(=O)c1ccccc1-c1c2ccc(=[N+](C)C)cc-2oc2cc(N(C)C)ccc12 | -14.3% (active)
Cc1ncc(C(=O)Nc2ccc(CN3CCN(C)CC3)c(C(F)(F)F)c2)cc1C#Cc1ccc(N)nc1 | 17.6%
Cc1nn(-c2ccccc2)c(/N=C/N(C)C)c1/C=C/C(=O)c1ccc(Cl)cc1 | 76.3%
